Screens from PubChem BioAssay.
Shown are actives, neighbours in structure and some others; about 12% of the full set was active somewhere.
BAZ2B block – inhibitors of human BAZ2B bromodomain; AlphaScreen BAZ2B-H3K14Ac peptide displacement; Potency, µM (top dose mostly 114 µM), inactives show at the top dose activity change, negative = inhibition, actives largely listed as inhibitors; 4.4% of 360,000 active; AID 504333; further: on the % scale 0 is the no-effect control and ±100 the full control effect; nearly all actives have a fitted effect of over 60% in size
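AlphaScreen displacement: compounds (up to 110uM) incubated 30 min at room temperature with a preformed 50 nM BAZ2B/50 nM biotinylated H3K14Ac peptide complex in PBS pH 7.4 with Tween-20. Donor and acceptor beads at 10 ug/mL final added, 20 min light-protected before reading.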
JMJD2A Tudor – JMJD2A Tudor domain (human) inhibition | O75164 | AlphaScreen JMJD2A-Tudor / H3K4me3 peptide binding | Potency, µM (series often up to 114 µM), without a hit: at the highest dose activity change, negative = inhibition, usual class: inhibitors | 4.4% of 390,000 active | AID 504339; further: on the % scale 0 is the no-effect control and ±100 the full control effect; nearly all actives have a fitted effect of over 50% in size
G9a block – inhibitors of human histone lysine methyltransferase G9a. Q96KQ7. G9a H3K9 monomethylation, AlphaScreen, 2 h. Potency, µM (top dose mostly 102 µM), without a hit: at the highest dose activity, negative = inhibition, hits mostly inhibitors. 8.8% of 350,000 active. AID 504332; further: on the % scale 0 is the no-effect control and ±100 the full control effect; nearly all actives have a fitted effect of over 75% in size
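Compounds were preincubated with 20 nM G9a for 15 min, after which biotinylated H3K9 peptide (500 nM) and SAM (20 uM) started a 2 h room-temperature reaction. Monomethylated product was quantified by antibody-based AlphaScreen chemiluminescence.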
L3MBTL1 block – blocks human L3MBTL1; Q9Y468; 0.66% of 230,000 active; AlphaScreen L3MBTL1–H3K9me1 peptide binding; Potency, µM (top dose mostly 57.1 µM), for inactives: at the top dose activity, negative = inhibition, actives largely listed as inhibitors; further: on the % scale 0 is the no-effect control and ±100 the full control effect; nearly all actives have a fitted effect of over 60% in size
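L3MBTL1 50 nM + b-AHA-H3(1-15)K9me1 75 nM, 30 min RT; compound added, 30 min RT; streptavidin donor/Ni-chelate acceptor beads 10 ug/mL each final, 30 min RT dark; AlphaScreen read.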
HP1b binding inh – inhibitors of HP1-beta chromodomain binding to methylated histone tails; AlphaScreen HP1-beta / biotin-H3K9me3 peptide binding; AID 540317; 0.56% of 390,000 active; Potency, µM (highest dose often 114 µM), inactives show at the highest dose activity change, negative = inhibition, hits mostly inhibitors; P83916; further: nearly all actives have a fitted effect of over 70% in size
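AlphaScreen: HP1-beta (50 nM) preformed 30 min with biotin-H3(1-18)K9me3 peptide (50 nM) in PBS pH 7.4, 0.01% Tween-20. Compound added for 30 min at RT, then streptavidin donor/nickel chelate acceptor beads (10 ug/mL) for 30 min.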
Sfp PPTase inh – inhibitors of Bacillus subtilis Sfp phosphopantetheinyl transferase; Biochemical Sfp PPTase activity, qHTS; Potency, µM, for inactives: largest response in the series, negative = inhibition, actives largely listed as inhibitors; 3.5% of 310,000 active;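 further: the enzyme is Sfp with the accession as filed and its product quenches rhodamine fluorescence; 0% = enzyme reaction without inhibitor and -100% = no enzyme wells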
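Fluorescence-quenching assay with 15 nM Sfp, 5 uM rhodamine-CoA and 12.5 uM BHQ-2-labelled ybbR peptide in pH 7.6 Hepes/MgCl2 buffer. Enzyme was pre-incubated with compound for 15 min at room temperature. Rate was taken from the 30-min fluorescence change (525/598 nm).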
The depositor's hits bear a star; ? = inconclusive; . = not tested or not shown; ! = a repeat was not active; [ ] = dose if it differs, or a comment. The call rests on the fitted dose curve; in most records, active means well fitted curve in the direction sought with a large enough effect; inconclusive means small, poorly fitted or top-dose-only effect, or another doubt; inactive means no such curve, though single readings can be large; an effect the other way counts as inactive or inconclusive. Potency means the concentration at half of the fitted maximal effect.

SMILES	BAZ2B block	JMJD2A Tudor	G9a block	L3MBTL1 block	HP1b binding inh	Sfp PPTase inh
Cc1cc(NC(=O)c2ccc3c(c2)N(Cc2cccc(Cl)c2)C(=O)c2ccccc2S3(=O)=O)ccc1Br	-15%	-19%	-42%[59 µM]	.	20%	.
CN(C(=O)COc1ccccc1)c1nnc(C23CC4CC(CC(C4)C2)C3)s1	0%	-4%	14µM*	14%	31%	1%
CCOC(=O)c1c(NC(C)=O)c2c3c(sc2n1Cc1nc(-c2cccc(C)c2)oc1C)CCCC3	0%	-15%	1%[59 µM]	.	25%	.
Cc1[nH]c2ccccc2c1CCN(Cc1cccnc1)C(=S)Nc1ccc(F)cc1	.	?	?	.	-8%	-2%
Cc1cc2c(cc1S(=O)(=O)N1CCCCC1)OCC(=O)N2	79µM*!	-17%	-6%	4%	?	8%
CCN1CCN(S(=O)(=O)c2ccc(Cl)c(C(=O)Nc3ccccc3N3CCCCC3)c2)CC1	-33%	?	40µM*	-15%	51%	.
COc1cccc(/C=C2\SC(N3CCC(C)CC3)=NC2=O)c1OC	-2%	-6%	28µM*	.	-10%	50µM*
O=C(O)/C=C\C(=O)Nc1ccc(F)c(F)c1F	-3%	0%	40µM*	5%	68%	-7%
CC1CCCCC1NC(=O)c1cc(S(=O)(=O)N2CCOCC2)ccc1Cl (stereo not given)	.	-7%	.	8%	8%[57 µM]	.
Cc1ccc(S(=O)(=O)c2nc(-c3cccs3)oc2N2CCC(C(N)=O)CC2)cc1	.	-13%	.	-8%	28%[57 µM]	.
CCOC(=O)N1CCC(c2[nH][nH]c(=O)c2C)CC1	1%	-19%	40µM*	.	33%	-1%
Nc1ccc(C(=O)N/N=C/c2ccc(N3CCOCC3)s2)cc1	.	-24%	.	-2%	19%	.
COc1ccccc1NS(=O)(=O)c1cc(NC(=O)c2cccc(S(=O)(=O)N(C)C)c2)ccc1N1CCOCC1	4%	-21%	18µM*	-15%	41%	.
O=C(O)C1Sc2[nH]c(=O)sc2C2c3ccc(O)cc3OC(=O)C12 (stereo not given)	-38%	-30%	40µM*	-2%	?	?
Cc1ccccc1-n1c(=S)[nH]c2nc3c(cc2c1=O)CCCC3	-17%	-16%	20%	-8%	46%	22%
Cc1ccc(-n2ncc(C(=O)NCCc3ccccc3)c2C2CCN(C(=O)OC(C)(C)C)CC2)c(C)c1	0%[57.1 µM]	-32%	-35%[59 µM]	.	-5%	.
Cc1cccc(OCC(=O)Nc2cccc3cccnc23)c1C	0%	1%	11%[59 µM]	.	30%	.
O=C(/C=C/c1ccccc1Cl)Nc1ccncc1	-36%	-26%	50µM*	-3%	25%	-11%
Cc1cccc(C(=O)NC2(C(F)(F)F)N=C(c3ccccc3)N(C3CCCCC3)C2=O)c1 (stereo not given)	-17%	-10%	3%[59 µM]	.	21%	.
O=C1c2ccccc2C(=O)N1c1cccc(-c2csc(Nc3ccc4c(c3)OCO4)n2)c1	?	.	8.9µM*	-30%	.	?
O=C(CSc1nc2ccc(Cl)cc2[nH]1)NCCc1ccc(Cl)cc1	2%	-6%	?	5%	36%	19%
CCN(CC)CCNC(=O)c1ccc(NC(=O)c2cccc(S(=O)(=O)N3c4ccccc4CC3C)c2)cc1 (stereo not given)	-26%	-35%	2%	.	-2%	?
O=C(COC(=O)c1ccc2c(c1)C(=O)N(c1cccc3ncccc13)C2=O)c1ccc(Cl)cc1	?	-25%	3%[59 µM]	12%	38%	28µM*
COc1ccccc1NC(=O)Cn1nc(-c2ccc(Cl)cc2)c2ccccc2c1=O	5%	0%	10µM*	.	26%	?
COC(=O)[C@@]1(Cc2ccccc2)[C@H]2c3cc(C(=O)N(C)C)n(Cc4ccccn4)c3C[C@H]2CN1C(=O)c1ccccc1	.	.	.	.	.	2%
SMILES	BAZ2B block	JMJD2A Tudor	G9a block	L3MBTL1 block	HP1b binding inh	Sfp PPTase inh
O=C(Nc1nc(-c2cccs2)cs1)c1ccco1	-28%	-17%	?	-5%	16%	-7%
Oc1ccc(NCc2ccccc2OCc2ccc(Cl)cc2)cc1	-25%	?	7.9µM*	.	5%	.
COc1cccc(C(c2c(N)[nH]c(=S)[nH]c2=O)c2c(N)[nH]c(=S)[nH]c2=O)c1	-8%	?	.	.	20%	79µM*
Cc1ccc(OCC(=O)N2CCC(N3CCCCCC3)CC2)cc1	56µM*	6.3µM*	?	-2%	-46%	-4%
COc1ccc(NC(=O)CCCn2cnc3ccccc3c2=O)cc1	-32%	-21%	28µM*	.	-13%	50µM*
O=c1[nH]c2ccccc2n1Cc1ccccc1	-6%	1%	-14%[59 µM]	3%	43%	-3%
COc1ccc(-n2c(=S)[nH]c3cc(C(=O)N4CCN(c5ccccc5)CC4)ccc3c2=O)cc1	-11%	-6%	-2%	.	38%	13%
O=C1C=CC(=O)N1c1ccc(Sc2ccc([N+](=O)[O-])cc2)cc1	?	.	8.9µM*	-15%	.	8.9µM*
Cc1ccc(S(=O)(=O)NC(=O)c2ccc(-c3ccc(-c4ccccc4)cc3)o2)c(C)c1	?	.	40µM*	-10%	.	-14%
OCC#CCSc1nnc(-c2ccc(Br)cc2)o1	1%	-5%	-11%	5%	18%	19%
CN(C)CCCN1c2ccccc2Sc2ccc3ccccc3c21	.	-33%	.	.	7%	.
CCOCCCNCC(=O)N1CCN(S(=O)(=O)c2ccc(C)cc2)CC1	79µM*	4µM*	4.5µM*	3%	-38%	-23%
O=C(NCCCCCCNC(=O)OCc1ccccc1)OCc1ccccc1	.	-6%	.	.	16%	.
Cc1cc(C)nc(SCC(=O)c2ccc(O)c(O)c2)n1	?	13µM*	1.8µM*	.	20%	?
S=c1[nH]cc(-c2ccc(Cl)cc2)n1Cc1ccccc1	-10%	-2%[11.4 µM]	?	-4%	71%	-6%
CCOC(=O)c1c(NC(=O)CSc2nnc(Cc3ccccc3)o2)sc(C(C)=O)c1C	-25%	-9%	2%[2.33 µM]	.	10%	-5%
C#C[C@]1(O)CC[C@@H]2[C@H]3CCC4=Cc5oncc5C[C@]4(C)[C@@H]3CC[C@@]21C	.	.	21%[21.5 µM]	.	.	-4%
c1ccc(-n2c(SCc3ccncc3)nnc2-c2ccco2)cc1	.	?	?	-3%	29%	28µM*
CCN(C(=O)C1CCC(CNS(=O)(=O)c2cccc3nsnc23)CC1)c1ccccc1 (stereo not given)	?	-29%	-2%[59 µM]	.	0%	.
CCc1c2c(nc3c(C(C)C)cccc13)-c1cccc(=O)n1C2	.	.	.	.	.	50µM*
CCOc1ccccc1CNC(=O)c1ccc2nc(Cc3ccc(OC)cc3)oc2c1	2%	-9%	5%[59 µM]	.	20%[57 µM]	.
CCN1CCN(c2sc(S(C)(=O)=O)nc2S(=O)(=O)c2ccc(C)cc2)CC1	-3%	23%	-19%	.	35%	12%
O=C(COCc1cc(-c2cccs2)on1)N1CCN(c2ccc(F)cc2)CC1	0%	-15%	-6%[59 µM]	.	28%	.
